GoLoco inh red = qHTS Assay for Inhibitors of RGS12 GoLoco Motif Activity (Red Fluorophore) | Guanine nucleotide-binding protein G(i) subunit alpha-1 (Homo sapiens), P63096 | Gai1:RGS12 GoLoco peptide FP, rhodamine, 10 min | Potency, µM (series often up to 61.6 µM), inactives show at the highest dose activity, negative = inhibition, hits mostly inhibitors | 230,000 tested, 0.44% active | AID 880, 2007; active = well fitted inhibition curve with a large enough effect, not every such curve was filed as active; inactive = no such curve, though single readings can be large or run the other way; also: potency is read from the fitted curve at half-maximal effect; % is scaled to controls: 0 for no effect and ±100 for the full control effect; nearly all actives have a fitted effect of over 30% in size
Menin-MLL FL inh = qHTS Assay for Inhibitors Targeting the Menin-MLL Interaction in MLL Related Leukemias: Competition With Fluorescein Labeled MLL-derived Peptide | Fluorescence polarization, fluorescein-MLL peptide displacement from menin | FP activity change, % at 61.4 µM | 290,000 tested, under 10 active; active = well fitted curve in the direction sought with a large enough effect in the polarisation, not every such curve was filed as active; inconclusive = small, poorly fitted or top-dose-only effect, or effect the other way, or a change in a side signal; inactive = no such curve, though single readings can be large or run the other way; the % refers to the polarisation; also: % of control where 0% means no effect
TR SRC2 fluor cs = Total Fluorescence Counterscreen for Inhibitors of the Interaction of Thyroid Hormone Receptor and Steroid Receptor Coregulator 2; Potency, µM (series often up to 106 µM), for inactives: top-dose fluorescence change, negative = quenching; 280,000 tested, 0.29% active; TRb/SRC2 Texas Red total fluorescence interference; active = well fitted curve in either direction with a large enough effect; inconclusive = small, poorly fitted or top-dose-only effect; also: potency is read from the fitted curve at half-maximal effect; % is scaled to controls: 0 for no effect and ±100 for the full control effect
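Human TRb ligand-binding domain at 0.6 uM with 20 nM Texas Red SRC2 peptide in Tris buffer containing 1 uM T3 and 5% DMSO, incubated with compound 5 h at ambient temperature. Total fluorescence (555/632 nm) calculated as parallel + 2 × perpendicular.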
MLL CXXC-DNA inh = qHTS Fluorescence Polarization Assay for Inhibitors of MLL CXXC domain - DNA interaction; AID 2662, 2010; MLL-CXXC / FITC-HOXA9 DNA fluorescence polarization; 290,000 tested, 0.037% active; Histone-lysine N-methyltransferase 2A (Homo sapiens), Q03164; Potency, µM (doses to about 115 µM), for inactives: top-dose activity change, negative = inhibition, hits mostly inhibitors; active = well fitted inhibition curve with a large enough effect in the polarisation, with a control signal flat, not every such curve was filed as active; inconclusive = small, poorly fitted or top-dose-only effect, or effect the other way, or a change in a side signal; inactive = no such curve, though single readings can be large or run the other way; the % refers to the polarisation; also: potency is read from the fitted curve at half-maximal effect
Target sequence (Q03164 whole entry, looked up, the tested form may be a part): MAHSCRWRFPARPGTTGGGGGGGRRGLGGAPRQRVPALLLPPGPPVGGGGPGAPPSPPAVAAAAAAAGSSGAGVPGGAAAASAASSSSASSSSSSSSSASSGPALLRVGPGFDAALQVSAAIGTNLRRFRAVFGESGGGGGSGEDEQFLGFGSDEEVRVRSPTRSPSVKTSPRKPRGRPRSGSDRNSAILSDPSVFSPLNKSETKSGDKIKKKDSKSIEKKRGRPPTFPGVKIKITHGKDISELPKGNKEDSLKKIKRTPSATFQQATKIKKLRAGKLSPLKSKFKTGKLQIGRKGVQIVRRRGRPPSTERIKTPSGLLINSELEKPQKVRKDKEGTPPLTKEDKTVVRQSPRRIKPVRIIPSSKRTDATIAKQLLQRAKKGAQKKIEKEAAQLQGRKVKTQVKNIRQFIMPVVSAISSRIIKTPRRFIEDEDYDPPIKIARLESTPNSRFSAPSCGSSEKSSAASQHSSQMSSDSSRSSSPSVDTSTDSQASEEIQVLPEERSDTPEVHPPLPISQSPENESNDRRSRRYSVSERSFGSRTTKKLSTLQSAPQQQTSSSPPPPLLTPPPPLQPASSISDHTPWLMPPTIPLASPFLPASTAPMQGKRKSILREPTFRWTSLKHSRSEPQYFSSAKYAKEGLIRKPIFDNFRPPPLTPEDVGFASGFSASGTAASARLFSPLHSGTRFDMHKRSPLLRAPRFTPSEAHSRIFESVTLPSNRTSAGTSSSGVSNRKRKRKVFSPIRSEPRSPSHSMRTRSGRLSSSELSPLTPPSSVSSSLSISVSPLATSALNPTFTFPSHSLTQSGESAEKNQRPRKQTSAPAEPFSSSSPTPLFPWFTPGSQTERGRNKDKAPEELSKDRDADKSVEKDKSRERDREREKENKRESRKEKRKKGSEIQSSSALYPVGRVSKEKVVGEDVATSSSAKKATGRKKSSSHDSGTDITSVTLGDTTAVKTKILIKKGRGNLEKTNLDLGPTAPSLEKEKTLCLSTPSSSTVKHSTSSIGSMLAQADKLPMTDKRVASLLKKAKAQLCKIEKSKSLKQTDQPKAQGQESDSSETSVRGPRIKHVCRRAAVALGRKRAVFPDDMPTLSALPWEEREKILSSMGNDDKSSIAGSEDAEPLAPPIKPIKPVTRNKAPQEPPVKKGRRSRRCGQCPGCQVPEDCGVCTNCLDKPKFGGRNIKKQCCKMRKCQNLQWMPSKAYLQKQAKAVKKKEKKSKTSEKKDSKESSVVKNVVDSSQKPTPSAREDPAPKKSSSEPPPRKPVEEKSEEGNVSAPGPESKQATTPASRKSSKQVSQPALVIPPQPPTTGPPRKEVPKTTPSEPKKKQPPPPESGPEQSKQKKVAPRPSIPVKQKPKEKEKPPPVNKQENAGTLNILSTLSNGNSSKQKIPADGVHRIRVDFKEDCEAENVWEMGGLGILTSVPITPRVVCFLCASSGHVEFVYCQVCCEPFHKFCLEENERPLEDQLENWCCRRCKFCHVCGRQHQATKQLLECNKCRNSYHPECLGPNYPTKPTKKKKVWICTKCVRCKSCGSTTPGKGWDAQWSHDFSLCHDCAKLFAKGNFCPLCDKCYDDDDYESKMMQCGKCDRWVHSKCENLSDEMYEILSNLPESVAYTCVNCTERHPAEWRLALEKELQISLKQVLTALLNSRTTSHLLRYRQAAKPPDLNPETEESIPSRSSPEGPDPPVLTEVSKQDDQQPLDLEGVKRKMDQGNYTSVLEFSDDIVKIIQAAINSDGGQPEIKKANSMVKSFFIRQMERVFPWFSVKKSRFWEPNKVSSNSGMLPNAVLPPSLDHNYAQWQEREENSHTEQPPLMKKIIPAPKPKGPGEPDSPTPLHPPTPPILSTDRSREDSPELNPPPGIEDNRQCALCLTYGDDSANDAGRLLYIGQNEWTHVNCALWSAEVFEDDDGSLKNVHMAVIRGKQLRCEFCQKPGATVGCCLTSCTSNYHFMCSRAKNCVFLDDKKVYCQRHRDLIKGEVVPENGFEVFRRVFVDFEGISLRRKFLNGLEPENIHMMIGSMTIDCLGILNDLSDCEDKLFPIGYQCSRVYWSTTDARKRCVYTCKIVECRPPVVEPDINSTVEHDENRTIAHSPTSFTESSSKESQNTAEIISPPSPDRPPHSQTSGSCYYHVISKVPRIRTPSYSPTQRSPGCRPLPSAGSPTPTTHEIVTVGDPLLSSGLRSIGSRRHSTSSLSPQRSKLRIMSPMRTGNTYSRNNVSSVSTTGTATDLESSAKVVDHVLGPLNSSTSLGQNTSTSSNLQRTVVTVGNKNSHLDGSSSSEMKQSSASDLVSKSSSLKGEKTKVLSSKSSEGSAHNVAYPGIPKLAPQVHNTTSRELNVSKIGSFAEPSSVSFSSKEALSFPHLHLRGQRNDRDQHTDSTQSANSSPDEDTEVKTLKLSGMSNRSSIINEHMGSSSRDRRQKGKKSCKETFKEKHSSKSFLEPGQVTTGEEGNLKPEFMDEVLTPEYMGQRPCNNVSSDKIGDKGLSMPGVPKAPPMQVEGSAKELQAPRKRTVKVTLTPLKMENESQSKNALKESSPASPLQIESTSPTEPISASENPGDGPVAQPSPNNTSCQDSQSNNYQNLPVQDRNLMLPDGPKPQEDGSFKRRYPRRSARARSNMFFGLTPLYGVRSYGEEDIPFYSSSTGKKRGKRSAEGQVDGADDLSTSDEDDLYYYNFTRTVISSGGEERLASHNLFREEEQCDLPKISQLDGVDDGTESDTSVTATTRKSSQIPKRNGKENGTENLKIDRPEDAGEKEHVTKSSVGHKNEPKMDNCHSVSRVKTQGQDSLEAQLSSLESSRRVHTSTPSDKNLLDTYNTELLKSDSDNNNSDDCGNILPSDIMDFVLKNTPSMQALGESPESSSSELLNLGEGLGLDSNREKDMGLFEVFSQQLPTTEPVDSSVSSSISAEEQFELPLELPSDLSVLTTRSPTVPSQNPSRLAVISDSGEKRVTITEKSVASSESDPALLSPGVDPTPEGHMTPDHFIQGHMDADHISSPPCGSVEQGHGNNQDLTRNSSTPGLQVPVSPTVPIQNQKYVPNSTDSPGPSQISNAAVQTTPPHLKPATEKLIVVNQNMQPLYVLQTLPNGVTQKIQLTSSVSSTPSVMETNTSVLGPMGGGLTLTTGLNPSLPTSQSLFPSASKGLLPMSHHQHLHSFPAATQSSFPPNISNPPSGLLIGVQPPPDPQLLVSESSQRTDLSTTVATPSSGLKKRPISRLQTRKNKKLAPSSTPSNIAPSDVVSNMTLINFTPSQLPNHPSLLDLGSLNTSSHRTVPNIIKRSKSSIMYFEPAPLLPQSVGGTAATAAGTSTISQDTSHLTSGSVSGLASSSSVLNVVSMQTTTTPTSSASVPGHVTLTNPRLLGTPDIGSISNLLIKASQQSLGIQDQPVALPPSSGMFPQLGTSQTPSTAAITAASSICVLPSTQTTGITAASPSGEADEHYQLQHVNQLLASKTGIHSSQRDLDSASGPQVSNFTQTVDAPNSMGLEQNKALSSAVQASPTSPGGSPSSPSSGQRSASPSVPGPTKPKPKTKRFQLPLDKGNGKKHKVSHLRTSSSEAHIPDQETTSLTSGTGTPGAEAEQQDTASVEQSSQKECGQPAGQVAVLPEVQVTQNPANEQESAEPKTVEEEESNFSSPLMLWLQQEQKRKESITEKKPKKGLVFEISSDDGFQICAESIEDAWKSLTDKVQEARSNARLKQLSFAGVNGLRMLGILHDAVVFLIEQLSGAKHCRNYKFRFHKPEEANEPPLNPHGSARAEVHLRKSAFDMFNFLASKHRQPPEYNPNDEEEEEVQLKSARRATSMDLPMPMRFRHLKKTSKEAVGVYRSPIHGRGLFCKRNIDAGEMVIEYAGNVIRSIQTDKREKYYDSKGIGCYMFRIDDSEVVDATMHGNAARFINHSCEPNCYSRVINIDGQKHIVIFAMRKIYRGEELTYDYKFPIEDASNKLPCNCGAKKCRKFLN
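Purified MLL-CXXC (added from a 7 uM solution) was preincubated 5 min at ambient with pinned compounds in 50 mM Tris-HCl pH 7.5, 50 mM NaCl, 1 mM DTT, 0.05% BSA. Fluorescein-labeled HOX-A9 DNA (50 nM solution) followed, 30 min, then polarization read.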
TRb-SRC2 inh = qHTS for Inhibitors of the Interaction of Thyroid Hormone Receptor and Steroid Receptor Coregulator 2 | Thyroid hormone receptor beta (Homo sapiens), P10828 | TRbeta-SRC2 peptide binding, fluorescence polarization; receptor liganded with 1 µM T3 | Potency, µM (series often up to 106 µM), without a hit: at the highest dose activity change, negative = inhibition, actives largely listed as inhibitors | 280,000 tested, 0.065% active | AID 1469, 2008; active = well fitted inhibition curve with a large enough effect; inconclusive = small, poorly fitted or top-dose-only effect, or effect the other way;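 also: potency is read from the fitted curve at half-maximal effect; plate controls were bound peptide for no effect and peptide without receptor for full effect; nearly all actives have a fitted effect of over 50% in size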
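Polarization signal, normalized between peptide-alone and full complex controls, measured compound effects on T3-liganded human TRb LBD (0.6 uM) binding 20 nM Texas Red SRC2 peptide after 5 hr.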
Menin MLL FP TR = qHTS Assay for Inhibitors Targeting the Menin-MLL Interaction in MLL Related Leukemias: Competition With Texas Red Labeled MLL-derived Mutant Peptide; Potency, µM (titrated, usually from 61.6 µM), inactives show at the highest dose FP activity change, negative = inhibition, usual class: inhibitors; O00255; 270,000 tested, 0.23% active; Menin + Texas Red MLL mutant peptide, fluorescence polarization; active = well fitted inhibition curve with a large enough effect in the polarisation, with a control signal flat, not every such curve was filed as active; inconclusive = small, poorly fitted or top-dose-only effect, or effect the other way, or a change in a side signal; inactive = no such curve, though single readings can be large or run the other way; the % refers to the polarisation; also: potency is read from the fitted curve at half-maximal effect; % of control where 0% means no effect
* marks the source's active call; other numbers are inactive results; ? = inconclusive; / = no result shown; ! = a repeat was not active; [ ] = dose if it differs, or a comment. Sampled rows, rich in hits. Any-hit rate of the full collection: about 0.5%.

SMILES	GoLoco inh red	Menin-MLL FL inh	TR SRC2 fluor cs	MLL CXXC-DNA inh	TRb-SRC2 inh	Menin MLL FP TR
N#C/C(=C\c1ccc(N2CCOCC2)o1)c1ccccc1	7.1µM*	?	?	45%	-17%	?
CCCCCc1ccc(OCCC[n+]2ccccc2)c(CCCCC)c1	8%	3	-11%	-2%	71µM*	/
O=C(O)/C=C\c1c2ccc(=O)c(O)c-2oc2c(O)c(O)ccc12	0.89µM*	/	/	/	/	/
Cc1ccc(C)c(NC(=O)C(Cc2ccccc2)N2Cc3ccccc3C2=O)c1 (centres undefined)	/	/	126µM*[quencher]	/	-21%	/
Nc1cc([N+](=O)[O-])ccc1O	-1%	-7	0.11µM*![quencher]	0%	7%[201 µM]	21%
CC1OC23CCCCC2C(C#N)(C(=N)O3)C1(C#N)C#N (centres undefined)	-31%	-1	3%	?	-12%	3%
c1ccc(SCCSc2ccccc2)cc1	3%	/	-2%	/	-3%	/
Oc1ccc(-c2cnns2)c(O)c1	1.3µM*	-6	-3%	1%	-3%	6%
CC(C)(CC(=O)NCc1ccc(Cl)cc1Cl)CC1=NS(=O)(=O)c2ccccc2N1	/	/	-2%	/	-2%	/
c1ccc2c(c1)ccc1c3ccccc3ccc21	/	/	1%[201 µM]	/	5%[201 µM]	/
COc1ccc(-c2csc(NC(=O)c3cc(-c4cccs4)nc4ccccc34)n2)c(OC)c1	8%	/	1%	-11%	6%	/
OCC1OC([S-])[C@H](O)C(O)C1O.[Au+] (some centres undefined)	-9%	-1	13µM*[quencher]	-10%	?	5%
COc1cc(O)c2c(=O)c(O)c(-c3ccc(O)c(O)c3)oc2c1	-6%	?	50µM*[quencher]	/	8%	?
CCC(C)OC(=O)N1CCCCC1CCO (centres undefined)	/	/	-10%[201 µM]	/	-8%[201 µM]	/
O=C1NC(=O)C2C3C=CC(C3)C12 (centres undefined)	/	1	-5%	16%	3%	-6%
COC(=O)c1c(-n2c(C)cc(C=O)c2C)sc2c1CCCC2	13%	3	-1%	24%	2%	28µM*
COc1ccc(C2C(C#N)=C(N)Oc3cc4c(cc32)OCO4)cc1 (centres undefined)	-7%	2	-1%	3%	6%	31%
Cc1ccsc1C=Nc1ccc(O)cc1	-38%	3	-9%	7%	32µM*	?
COC(=O)CC1Oc2ccc(C)cc2-n2cc(-c3ccc(C)cc3)nc21 (centres undefined)	/	/	-3%	/	-2%	/
CSc1nsc(/C=C/Nc2ccc(O)cc2C)c1C#N	-49%	?	50µM*[fluorescent]	27%	45µM*	?
COc1cc(O)c(C(=O)/C=C/c2ccccc2)c(OC)c1	25µM*!	-1	0%	35%	4%	20%
O=C1c2ccccc2-c2onc3c(N4CCN(CCO)CC4)cc(N4CCN(C(=O)c5ccco5)CC4)c1c23	/	?	/	?	/	-3%
C[n+]1cc(-c2ccccc2)n2c1CCCCC2	4.5µM*	-2	-1%	-3%	-4%	-9%
O=C(Nc1nc(-c2ccco2)c(-c2ccco2)s1)C1CC(=O)N(c2ccc3c(c2)OCCO3)C1 (centres undefined)	17%	56	25µM*[quencher]	-7%	27%	?
